Where a name gives a salt, the structure may show the parent alone.
system: S. cerevisiae BY4741 (wild-type), vegetative growth in YPD; experiment: growth sensitivity score (doubling time z-score vs DMSO controls); higher = slower growth, strongly negative scores also mark growth inhibition (complete suppression), active = hit call of the paper
How it was run: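 Yeast (Saccharomyces cerevisiae BY4741 and AD1-9) was grown in rich medium in microtiter plates from a starting OD600 of 0.065, with optical density read every 15 min over 24 hours. The growth sensitivity score was the difference between compound and solvent-only means, divided by the solvent-only standard deviation. Every experiment had eight solvent-only wells.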

| Structure (SMILES) | growth sensitivity score |
| --- | --- |
| OCCOCCN1CCN(C2=Nc3ccccc3Sc3ccccc32)CC1 [Quetiapine hemifumarate] (stock concentration (mM, diluted 1:100): 7.7) | 1.12 (inactive) |
| O=c1n(CCCN2CCN(c3cccc(Cl)c3)CC2)nc2ccccn12 [Trazodone hydrochloride] (stock concentration (mM, diluted 1:100): 10) | 0.24 (inactive) |
| O=C1CC[C@@H](C(=O)N2CSC[C@H]2C(=O)O)N1 [Pidotimod] (stock concentration (mM, diluted 1:100): 10) | -1.4 (inactive) |
| COC(=O)C1=C(C)NC(C)=C(C(=O)OC2CCCN(Cc3ccccc3)C2)C1c1cccc([N+](=O)[O-])c1 (configuration not stated) [Benidipine hydrochloride] (stock concentration (mM, diluted 1:100): 6) | 1.95 (inactive) |
| CC(Oc1c(Cl)cccc1Cl)C1=NCCN1 (configuration not stated) [Lofexidine hydrochloride] (stock concentration (mM, diluted 1:100): 10) | 0.09 (inactive) |
| Cc1[nH]c(=O)c(C#N)cc1-c1ccncc1 [Milrinone] (stock concentration (mM, diluted 1:100): 10.1) | -0.97 (inactive) |
| CO[C@H]1/C=C/O[C@@]2(C)Oc3c(C)c(O)c4c(O)c(c5c(nc6cc(C)ccn65)c4c3C2=O)NC(=O)/C(C)=C\C=C\[C@H](C)[C@H](O)[C@@H](C)[C@@H](O)[C@@H](C)[C@H](OC(C)=O)[C@@H]1C [Rifaximin] (stock concentration (mM, diluted 1:100): 10) | -1.64 (inactive) |

From the supplement of paper PMC3414501
